Measured values published in the supplement of paper PMC12669032.
Values without a mark were called inactive.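 How the source made its calls: active = AUC reduced over 20% with Padj below 0.05 in at least 2 of 3 replicates; inactive = otherwise.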

Legend:
Experiment in all cases: growth AUC relative to DMSO control (median of replicates) (fraction); higher = more growth (less inhibition), active = hit call of the paper
Details in all cases: 20 µM; 24 h
Akkermansia muciniphila = tested on: Akkermansia muciniphila
In short: (§1)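 OD600 was recorded every hour for 24 h in anaerobic monocultures of gut bacteria kept at 37 °C in mGAM, seeded at OD600 0.05 and given 20 µM compound in 1% DMSO. The area under each growth curve was scaled to the plate median of solvent-only wells, or to row and column medians for the industrial chemical plate. Before this step, the minimum OD was set to 0. Reported values are medians of three biological replicates run on separate days.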

Bacteroides caccae = tested on: Bacteroides caccae
In short: as §1

Bacteroides clarus = tested on: Bacteroides clarus
In short: as §1

Bacteroides dorei = tested on: Bacteroides dorei
In short: as §1

Bacteroides stercoris = tested on: Bacteroides stercoris
In short: as §1

[1] = tested on: Bacteroides thetaiotaomicron
In short: as §1

Bacteroides uniformis = tested on: Bacteroides uniformis
In short: as §1

[2] = tested on: Bifidobacterium longum subsp. longum
In short: as §1

Clostridium difficile = tested on: Clostridium difficile
In short: as §1

Collinsella aerofaciens = tested on: Collinsella aerofaciens
In short: as §1

Coprococcus comes = tested on: Coprococcus comes
In short: as §1

Escherichia coli ED1a = tested on: Escherichia coli ED1a
In short: as §1

Escherichia coli IAI1 = tested on: Escherichia coli IAI1
In short: as §1

Eubacterium rectale = tested on: Eubacterium rectale
In short: as §1

[3] = tested on: Fusobacterium nucleatum subsp. animalis
In short: as §1

Lactobacillus gasseri = tested on: Lactobacillus gasseri
In short: as §1

Lactobacillus paracasei = tested on: Lactobacillus paracasei
In short: as §1

Odoribacter splanchnicus = tested on: Odoribacter splanchnicus
In short: as §1

[4] = tested on: Parabacteroides distasonis
In short: as §1

Parabacteroides merdae = tested on: Parabacteroides merdae
In short: as §1

SMILES	growth AUC (Akkermansia muciniphila)	growth AUC (Bacteroides caccae)	growth AUC (Bacteroides clarus)	growth AUC (Bacteroides dorei)	growth AUC (Bacteroides stercoris)	growth AUC [1]	growth AUC (Bacteroides uniformis)	growth AUC [2]	growth AUC (Clostridium difficile)	growth AUC (Collinsella aerofaciens)	growth AUC (Coprococcus comes)	growth AUC (Escherichia coli ED1a)	growth AUC (Escherichia coli IAI1)	growth AUC (Eubacterium rectale)	growth AUC [3]	growth AUC (Lactobacillus gasseri)	growth AUC (Lactobacillus paracasei)	growth AUC (Odoribacter splanchnicus)	growth AUC [4]	growth AUC (Parabacteroides merdae)
CCS(=O)(=O)c1nc2ccccn2c1S(=O)(=O)NC(=O)Nc1nc(OC)cc(OC)n1	1.1	1.02	1.02	0.993	1	0.995	0.989	0.928	1.01	0.983	1.04	0.99	1.01	0.999	0.977	0.88	1.01	1.05	1.02	1.02
Cc1nc(N(C)C=O)nc(OC(=O)N(C)C)c1C	1.01	0.986	0.998	0.985	0.955	0.977	0.971	1	0.963	0.992	0.995	0.975	0.954	1.03	1.06	0.976	0.985	0.981	1.04	0.982
CCc1cc(C)cc(CC)c1-c1c(OC(=O)C(C)(C)C)n2n(c1=O)CCOCC2	1.01	0.906	1	0.992	1.22	1.01	1	0.952	0.944	1	0.964	0.99	0.976	1.14	1.1	0.845	1.03	1.03	0.851	1.01
c1nc[n]([Sn]([CH]2CCCCC2)([CH]2CCCCC2)[CH]2CCCCC2)n1	1.02	0.997	0.86	0.939	0.935	0.955	0.901	0.506	0.951	0.814	0.723	1.06	1.06	0.908	1.03	1.03	0.972	1.03	0.927	0.746 (active)
N#CC(CCc1ccc(Cl)cc1)(Cn1cncn1)c1ccccc1 (stereo not given)	1.02	0.967	0.961	0.952	0.941	0.94	0.873	0.978	0.957	0.968	0.969	1.03	1.02	1.07	0.942	0.904	0.952	0.88	0.57 (active)	0.96
CC(Oc1ccc(Oc2ccc(C(F)(F)F)cn2)cc1)C(=O)O (stereo not given)	1.17	0.992	1.02	0.943	1.04	1.01	0.899	1.05	0.917	0.941	1.01	0.995	0.996	1.12	0.915	0.839	0.969	0.766 (active)	0.72	0.993
CC(C)OC(=O)C(O)(c1ccc(Br)cc1)c1ccc(Br)cc1	0.997	0.883	0.779 (active)	0.933	0.239 (active)	0.93	0.923	0.96	0.982	0.928	0.905	1.01	1.01	0.912	1.01	0.918	0.981	1.05	0.854	0.868
O=C1C2CC=CCC2C(=O)N1SC(Cl)(Cl)Cl (stereo not given)	0.981	1.03	1.01	1.03	1.08	1.01	1.02	0.981	1.04	1.02	1.03	1.02	1.02	1.1	1.1	1.06	1.01	0.999	1.07	1.02
CCCCc1c(C)nc(N(C)C)[nH]c1=O	0.964	1.01	0.966	0.984	1.03	0.989	0.982	0.998	0.997	1.05	1	0.976	0.913	0.825	1.09	1	0.896	1.05	1.03	1.01
CC[C@H]1CCCC(O[C@H]2CC[C@H](N(C)C)[C@@H](C)O2)[C@@H](C)C(=O)C2=C[C@@H]3[C@@H](C=C(C)[C@@H]4C[C@@H](O[C@@H]5O[C@@H](C)[C@H](OC)[C@@H](OC)[C@H]5OC)C[C@@H]34)[C@@H]2CC(=O)O1.CC[C@H]1CCCC(O[C@H]2CC[C@H](N(C)C)[C@@H](C)O2)[C@@H](C)C(=O)C2=C[C@@H]3[C@@H](C=C[C@@H]4C[C@@H](O[C@@H]5O[C@@H](C)[C@H](OC)[C@@H](OC)[C@H]5OC)C[C@@H]34)[C@@H]2CC(=O)O1 (stereo not given in full)	0.986	1.01	0.979	1.04	0.888	1	0.987	0.889	1.03	0.958	0.973	0.963	0.966	0.985	0.995	0.879	0.902	1.04	1.01	0.925
CC1(C)C(C=C(Cl)Cl)C1C(=O)OCc1cccc(Oc2ccccc2)c1 (mixture of isomers)	1.02	0.991	0.98	1.01	1.07	1.02	1.03	0.957	1.01	0.942	0.964	1.02	0.98	0.911	0.954	0.864	1.01	0.977	1	0.951
CCC/C(=N\OCC)C1=C(O)CC(CC(C)SCC)CC1=O (stereo not given)	0.936	1.01	0.989	1.02	0.974	0.992	1.01	0.85	1.01	1.01	0.986	0.986	0.973	0.937	0.867	0.964	0.978	0.979	0.991	0.988
OC(Cc1ccccc1Cl)(Cn1[nH]cnc1=S)C1(Cl)CC1 (stereo not given)	1.02	0.971	0.856	0.91	1.04	0.821	0.805	0.842	0.985	1.04	0.932	1.02	1.04	0.897	1.02	1.01	1.04	0.825	0.916	0.894
Cc1[nH]c(=O)n(C(C)(C)C)c(=O)c1Cl	1.07	1	0.993	0.96	0.979	1	0.981	0.978	0.997	0.924	0.999	0.983	0.942	1.01	0.978	0.927	1.06	1.02	0.968	0.995
COC(=O)Nc1nc2ccccc2[nH]1	0.927	1.01	0.991	1.01	0.957	1.04	0.988	1.01	1.06	1.03	1.05	1.04	1.01	0.854	1.03	1.14	0.862	0.997	1.03	0.981
N#Cc1c[nH]cc1-c1cccc(Cl)c1Cl	0.905	0.819	0.9	0.871	0.884	0.835	0.816	1.09	0.901	0.935	0.948	1.01	0.981	1.06	0.797	1.06	1.07	0.732	0.804	0.941
